# Reference: PubChem BioAssay (EPA / NIEHS)
# Inconclusive results are not listed. Activity calls are given as the source filed them. Rule for the calls, unless noted: active = hit-call score of the fitted dose curve at least 0.9, where 1 is the maximum; inactive = score below 0.9.
# What was measured:
# [1] = APR_HepG2_CellCycleArrest_24hr: Apredica 24-hour HepG2 Assay for Cell Cycle Arrest (AID 2282905); conditions: imaging, actives raise or lower the signal;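 note: cell cycle arrest scored as ratio of 2N to 4N nuclear DNA content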
# Summary of the method: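 After 24 h exposure at 0.39–200 uM in 0.5% DMSO, fixed cells received Hoechst 33342 staining. Imaging quantified per-nucleus DNA content; gain or loss fitted against DMSO controls.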
# [2] = APR_HepG2_NuclearSize_24hr: Apredica 24-hour HepG2 Assay for Nuclear Size (AID 2282907); conditions: high-content imaging, actives raise or lower the signal
# Summary of the method: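 Nuclear size from Hoechst 33342-stained, formaldehyde-fixed HepG2 nuclei imaged by high-content microscopy, after 24 h dosing at ten concentrations from 0.39 to 200 uM in 0.5% DMSO; gain or loss relative to DMSO baseline.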
# [3] = APR_HepG2_CellLoss_24hr: Apredica 24-hour HepG2 Assay for Cell Loss (AID 2282908); conditions: high-content imaging;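 for AC50: fit in both directions so a hit may be cell loss or gain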
# Summary of the method: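 Nuclei stained with Hoechst 33342 after formaldehyde fixation (3.7%) were imaged at 20x to count cells. Exposure lasted 24 hr, at ten concentrations from 0.39 to 200 uM in duplicate, with 0.5% v/v DMSO. Fit bidirectional, relative to DMSO.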
# [4] = APR_HepG2_MicrotubuleCSK_24hr: Apredica 24-hour HepG2 Assay for Microtubule CSK Stabilty (AID 2282909); conditions: HepG2 microtubule cytoskeleton imaging, actives raise or lower the signal
# Summary of the method: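 Fixed HepG2 cells were stained for alpha-tubulin and imaged after 24 hr exposure to ten concentrations spanning 0.39–200 uM in 0.5% DMSO. Signal change was fitted in both directions relative to DMSO; taxol was the positive control.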
# [5] = APR_HepG2_MitoMembPot_24hr: Apredica 24-hour HepG2 Assay for Mitochondrial Membrane Potential (AID 2282911); conditions: imaging, actives raise or lower the signal
# Summary of the method: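 HepG2 cells exposed 24 h to 0.39–200 uM compounds in duplicate, 0.5% v/v DMSO final. MitoTracker Red CMXRos 250 nM loaded 30 min before formaldehyde fixation; high-content imaging at 20x, bidirectional fit versus DMSO.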
# [6] = APR_HepG2_MitoMass_24hr: Apredica 24-hour HepG2 Assay for Mitochondrial Mass (AID 2282912); conditions: high-content imaging, actives raise or lower the signal
# Summary of the method: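 Endpoint is MitoTracker Red CMXRos (250 nM, 30 min, pre-fixation) intensity from 20x high-content imaging, nuclei located by Hoechst. Human HepG2 cells received ten concentrations from 0.39 to 200 uM in 0.5% DMSO for 24 hr, duplicate wells. Bidirectional fit relative to DMSO.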
# [7] = APR_HepG2_p53Act_24hr: Apredica 24-hour HepG2 Assay for p53 Activation (AID 2282913); conditions: high-content imaging, actives raise or lower the signal;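 note: p53 protein immunofluorescence averaged per cell in HepG2 with Hoechst nuclei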
# Summary of the method: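 HepG2 cells exposed 24 h to compounds at 0.39–200 uM in duplicate, 0.5% v/v DMSO final; fixed, permeabilized, stained with anti-p53 antibody and Hoechst 33342; fluorescence imaging; bidirectional curve fit versus DMSO.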
# [8] = APR_HepG2_CellCycleArrest_72hr: Apredica 72-hour HepG2 Assay for Cell Cycle Arrest (AID 2282914); conditions: high-content imaging, actives raise or lower the signal
# Summary of the method: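 HepG2 cells exposed 72 h in duplicate to 0.39–200 uM compound, 0.5% DMSO final. Formaldehyde-fixed, Hoechst 33342-stained nuclei imaged at 20x, six fields per well; DNA content per valid cell quantified by cell-cycle image analysis, bidirectional fit versus DMSO.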
# [9] = APR_HepG2_CellLoss_72hr: Apredica 72-hour HepG2 Assay for Cell Loss (AID 2282915); conditions: high-content imaging
# Summary of the method: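 HepG2 cells were exposed for 72 hr to compounds at 0.39–200 uM (ten concentrations, duplicate) in 0.5% v/v final DMSO. Nuclei were stained with Hoechst 33342 after 3.7% formaldehyde fixation, imaged at 20x, and counted; fits bidirectional versus DMSO.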
# [10] = APR_HepG2_P-H2AX_72hr: Apredica 72-hour HepG2 Assay for H2AX Phosphorylation (AID 2282916); conditions: imaging, actives raise or lower the signal;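 note: phospho-histone H2A.x immunostain intensity per cell marking DNA damage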
# Summary of the method: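 Phospho-histone H2A.x immunofluorescence, multiplexed with Hoechst and c-Jun, quantified by high-content imaging. Compounds applied to HepG2 for 72 h across ten concentrations (0.39–200 uM, 0.5% DMSO), in duplicate; DMSO baseline.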
# [11] = APR_HepG2_MitoMembPot_72hr: Apredica 72-hour HepG2 Assay for Mitochondrial Membrane Potential (AID 2282917); conditions: imaging, actives raise or lower the signal
# Summary of the method: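 HepG2 cells exposed 72 h to compounds at 0.39–200 uM (0.5% v/v DMSO, duplicates); MitoTracker Red CMXRos 250 nM loaded 30 min before 3.7% formaldehyde fixation, imaged by HCS fluorescence. Bidirectional fit versus DMSO.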
# [12] = APR_HepG2_MitoticArrest_72hr: Apredica 72-hour HepG2 Assay for Mitotic Arrest (AID 2282918); conditions: high-content imaging, actives raise or lower the signal
# Summary of the method: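 HepG2 cells treated 72 h at 0.39–200 uM, 0.5% DMSO final; formaldehyde-fixed, stained with Hoechst 33342 and phospho-histone H3 antibody, imaged by high-content fluorescence; bidirectional fit versus DMSO.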
# [13] = APR_HepG2_MicrotubuleCSK_72hr: Apredica 72-hour HepG2 Assay for Microtubule CSK Stabilty (AID 2282919); conditions: HepG2 microtubule cytoskeleton, high-content imaging, actives raise or lower the signal
# Summary of the method: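 Ten-point dosing (0.39–200 uM, 0.5% DMSO) of HepG2 for 72 hr, with taxol as the cytoskeletal positive control. The cells were formaldehyde-fixed and then stained with alpha-tubulin/Cy5 and Hoechst. Imaging at 20x used a −2 um Z offset for tubulin.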
# [14] = APR_HepG2_P-H2AX_24hr: Apredica 24-hour HepG2 Assay for H2AX Phosphorylation (AID 2282920); conditions: high-content imaging, actives raise or lower the signal
# Summary of the method: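 HepG2 cells dosed 24 h at 0.39–200 uM (10 points, duplicate, 0.5% DMSO final). Formaldehyde-fixed and permeabilized, then immunostained for phospho-H2A.x with Hoechst. Fluorescence quantified by high-content imaging, fitted bidirectionally versus DMSO.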
# [15] = APR_HepG2_StressKinase_72hr: Apredica 72-hour HepG2 Assay for Stress Kinase (AID 2282921); conditions: HepG2 stress kinase (phospho-c-Jun) imaging, actives raise or lower the signal
# Summary of the method: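 Stress kinase signal is phospho-c-Jun immunofluorescence (1:500 primary, Cy3 secondary) in fixed, permeabilized human HepG2 cells imaged at 20x. Exposure lasted 72 hr over ten concentrations from 0.39 to 200 uM, 0.5% DMSO, in duplicate. Bidirectional fit versus DMSO.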
# [16] = APR_HepG2_StressKinase_24hr: Apredica 24-hour HepG2 Assay for Stress Kinase (AID 2282922); conditions: HepG2 stress kinase (phospho-c-Jun) imaging, actives raise or lower the signal
# Summary of the method: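 After 24 hr compound treatment (up to 200 uM, final DMSO 0.5% v/v), HepG2 cells are fixed and multiplex-labeled; phospho-c-Jun intensity is captured by high-content fluorescence imaging and analyzed relative to DMSO.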
# [17] = APR_HepG2_p53Act_72hr: Apredica 72-hour HepG2 Assay for p53 Activation (AID 2282923); conditions: high-content imaging, actives raise or lower the signal;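 note: average cellular p53 protein immunofluorescence intensity in HepG2 cells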
# Summary of the method: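 After 72 h with compound (ten points, 0.39 to 200 uM, final DMSO 0.5% v/v), fixed HepG2 cells were labelled with sheep anti-p53 and Hoechst 33342 and imaged; gain or loss versus DMSO scored.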
# [18] = APR_HepG2_MitoMass_72hr: Apredica 72-hour HepG2 Assay for Mitochondrial Mass (AID 2282924); conditions: high-content imaging, actives raise or lower the signal;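 note: MitoTracker Red CMXRos stain intensity per cell imaged as mitochondrial mass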
# Summary of the method: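 Steps: treat HepG2 72 hr (0.39–200 uM, duplicate wells); load MitoTracker Red CMXRos, 250 nM, 30 min; fix with 3.7% formaldehyde, permeabilise with 0.5% Triton X-100; capture images, nuclei via Hoechst 33342; fit bidirectionally against DMSO.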
# [19] = APR_HepG2_NuclearSize_72hr: Apredica 72-hour HepG2 Assay for Nuclear Size (AID 2282925); conditions: high-content imaging, actives raise or lower the signal
# Summary of the method: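 Compounds (0.39–200 uM, final DMSO 0.5%) were applied to HepG2 for 72 hr. Cells were then formaldehyde-fixed, permeabilized and labelled with Hoechst 33342. Nuclear diameter was quantified from six images per well.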
# [20] = ACEA_ER_80hr: ACEA Biosciences xCELLigence Real-Time Cell Analysis on Estrogen Receptor Agonism for Proliferation (AID 2282667; active = hit-call score of the fitted dose curve at least 0.9, where 1 is the maximum); conditions: T47D proliferation, impedance (xCELLigence), 80 h
# Summary of the method: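 T-47D cells monitored by electrical impedance (xCELLigence) with compound present throughout; 80 h timepoint, positive-direction fitting versus DMSO. Eight-point 1:4 dilutions from 100 uM final, duplicate plates.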
smiles,measurement,setting,value
CCN1CCC2(CC1)COc1cc3c(cc12)N(C(=O)c1ccc(-c2ccc(-c4nnc(C)o4)cc2C)cc1)CC3,outcome,[1],inactive
same,outcome,[2],inactive
same,AC50,[3],17.5 µM (active)
same,outcome,[4],inactive
same,outcome,[5],inactive
same,AC50,[6],7.43 µM (active)
same,AC50,[7],25.8 µM (active)
same,outcome,[8],inactive
same,AC50,[9],9.88 µM (active)
same,AC50,[10],41.7 µM (active)
same,AC50,[11],75.1 µM (active)
same,AC50,[12],6.34 µM (active)
same,outcome,[13],inactive
same,AC50,[14],28.9 µM (active)
same,AC50,[15],5.12 µM (active)
same,AC50,[16],47.9 µM (active)
same,AC50,[17],59.8 µM (active)
same,AC50,[18],44.7 µM (active)
same,outcome,[19],inactive
CCCCCCCCc1ccc(O)cc1,outcome,[1],inactive
same,AC50,[2],103 µM (active)
same,AC50,[3],67 µM (active)
same,outcome,[4],inactive
same,outcome,[5],inactive
same,outcome,[6],inactive
same,AC50,[7],67.3 µM (active)
same,AC50,[8],52.5 µM (active)
same,AC50,[9],86.7 µM (active)
same,outcome,[10],inactive
same,AC50,[11],34.6 µM (active)
same,AC50,[12],98 µM (active)
same,outcome,[13],inactive
same,outcome,[14],inactive
same,outcome,[15],inactive
same,outcome,[16],inactive
same,outcome,[17],inactive
same,AC50,[18],95 µM (active)
same,outcome,[19],inactive
C[C@@H]1C[C@@H]([C@H](O)CC2CC(=O)NC(=O)C2)C(=O)[C@@H](C)C1,AC50,[1],1.19 µM (active)
same,outcome,[2],inactive
same,AC50,[3],0.465 µM (active)
same,outcome,[4],inactive
same,outcome,[5],inactive
same,outcome,[6],inactive
same,AC50,[7],21.7 µM (active)
same,AC50,[8],7.46 µM (active)
same,AC50,[9],0.415 µM (active)
same,outcome,[10],inactive
same,outcome,[11],inactive
same,AC50,[12],0.564 µM (active)
same,AC50,[13],1.11 µM (active)
same,outcome,[14],inactive
same,outcome,[15],inactive
same,outcome,[16],inactive
same,AC50,[17],4.8 µM (active)
same,outcome,[18],inactive
same,outcome,[19],inactive
CCNc1nc(NC(C)(C)C)nc(SC)n1,outcome,[20],inactive
CCC(=O)C(CC(C)N(C)C)(c1ccccc1)c1ccccc1 (stereo unspecified),AC50,[1],25.1 µM (active)
same,outcome,[2],inactive
same,outcome,[3],inactive
same,outcome,[4],inactive
same,outcome,[5],inactive
same,outcome,[6],inactive
same,outcome,[7],inactive
same,outcome,[8],inactive
same,AC50,[9],73.6 µM (active)
same,AC50,[10],73.5 µM (active)
same,outcome,[11],inactive
same,AC50,[12],75.6 µM (active)
same,AC50,[13],81.3 µM (active)
same,outcome,[14],inactive
same,AC50,[15],78.9 µM (active)
same,outcome,[16],inactive
same,AC50,[17],69.8 µM (active)
same,outcome,[18],inactive
same,outcome,[19],inactive
NNC(=S)NN,outcome,[20],inactive
ClC1(Cl)C2(Cl)C3(Cl)C4(Cl)C(Cl)(Cl)C5(Cl)C3(Cl)C1(Cl)C5(Cl)C24Cl (stereo unspecified),outcome,[1],inactive
same,outcome,[2],inactive
same,outcome,[3],inactive
same,outcome,[4],inactive
same,outcome,[5],inactive
same,outcome,[6],inactive
same,outcome,[7],inactive
same,outcome,[8],inactive
same,outcome,[9],inactive
same,outcome,[10],inactive
same,outcome,[11],inactive
same,outcome,[12],inactive
same,outcome,[13],inactive
same,outcome,[14],inactive
same,outcome,[15],inactive
same,outcome,[16],inactive
same,outcome,[17],inactive
same,outcome,[18],inactive
same,outcome,[19],inactive
ClCC(Cl)CCl,outcome,[1],inactive
same,outcome,[2],inactive
same,outcome,[3],inactive
same,outcome,[4],inactive
same,outcome,[5],inactive
same,outcome,[6],inactive
same,outcome,[7],inactive
same,outcome,[8],inactive
same,outcome,[9],inactive
same,outcome,[10],inactive
same,outcome,[11],inactive
same,outcome,[12],inactive
same,outcome,[13],inactive
same,outcome,[14],inactive
same,outcome,[15],inactive
same,outcome,[16],inactive
same,outcome,[17],inactive
same,outcome,[18],inactive
same,outcome,[19],inactive
